The panel holds about 83,000 compounds, 20% with a hit somewhere; the sample as a whole holds those more often.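 Cells were grown in 96-well plates and exposed to the test compound at a single concentration for 48 hours; results are reported as percent growth, with values below 10 considered active.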 Activity calls are given as the source filed them.
Tests used:
Assay in all cases: NCI-60 one-dose screen, 48 h (100 = growth as untreated, 0 = no growth, -100 = all killed)
Conditions in all cases: 10 µM unless noted
[1] = system: SK-MEL-2 melanoma
[2] = system: EKVX NSCLC
[3] = system: SN12C renal
[4] = system: TK-10 renal
[5] = system: ACHN renal
[6] = system: CAKI-1 renal
[7] = system: A498 renal
[8] = system: CCRF-CEM leukemia
[9] = system: MOLT-4 leukemia
[10] = system: UO-31 renal

Measured: growth

CCOC(=O)c1c2c(n3ccccc13)C(=O)c1ncccc1C2=O
active: [5] 7.49% | [6] 9.11%
inactive: [1] 65.6% | [2] 40.4% | [3] 10.3% | [4] 38.4% | [7] 30.7% | [8] 32.1% | [9] 31.9%

O=C1CC2C=CCN2C=C1NC(=O)C1CCCCC1 (centres undefined)
inactive: [1] 101% | [2] 92.1% | [3] 110% | [4] 90.6% | [5] 105% | [6] 97.7% | [7] 128% | [8] 122% | [9] 99.5%

CN(C)c1ccc(-c2cc(-c3ccc(Nc4nc(Nc5ccc(Cl)cc5)nc(Nc5ccc(Cl)cc5)n4)cc3)nc(N)c2C#N)cc1
inactive: [1] 68.5% | [2] 79.8% | [3] 113% | [4] 104% | [5] 82.4% | [6] 82.3% | [7] 92.5% | [8] 46.9% | [9] 45%

COc1ccc(C2CC(c3ccc4c(c3)OCO4)=Nc3c(N)ncnc3N2)cc1 (centres undefined)
inactive: [1] 72.6% | [2] 119% | [3] 111% | [4] 118% | [5] 101% | [6] 120% | [7] 94.4% | [9] 91.9%
active: [8] 3.41%

COc1cc2c(/C=C3\C(=O)Nc4ccccc43)c(C(=O)O)[nH]c2cc1C
inactive: [1] 101% | [2] 89.2% | [3] 99.7% | [4] 134% | [5] 90.5% | [6] 94.8% | [7] 136% | [8] 88.7% | [9] 84%

O=C1/C(=C/c2ccc(C(F)(F)F)cc2)COc2ccc(O)c(O)c21
active: [3] -58.6% | [5] -57.6% | [6] -23.6% | [8] -3.75% | [9] -1.49%
inactive: [1] 98% | [2] 52.3% | [4] 11.9% | [7] 116%

COc1cc2c(c(OC)c1OC)C(=O)CC(c1cccc(NC(=O)c3ccccc3Br)c1)O2 (centres undefined)
inactive: [1] 75.8% | [2] 102% | [3] 91.5% | [4] 97.1% | [5] 93% | [6] 109% | [7] 75.9% | [8] 73.1% | [9] 69.6%

COc1ccc(-c2ccc(=O)oc2C#Cc2cc(OC)c(OC)c(OC)c2)cc1O
active: [6] -15.6% | [7] -0.779% | [8] 5.26%
inactive: [1] 29.6% | [2] 30.3% | [3] 21.2% | [4] 52.5% | [5] 52% | [9] 18.4%

Cc1ccc2[nH]c(=O)c3c(c2c1)OC(N)=C(C#N)C31C(=O)c2cccc3cccc1c23 (centres undefined)
inactive: [1] 110% | [2] 102% | [3] 97.8% | [10] 77.7% | [4] 123% | [5] 95.5% | [7] 107% | [8] 95.3% | [9] 88.1%

Cc1c(Cl)cccc1C(=O)Nc1nc2c(s1)CN(C(=O)Nc1cccc(C(F)(F)F)c1)CC2
inactive: [1] 37.4% | [2] 46% | [10] 27.8% | [4] 50.9% | [5] 18.3% | [8] 16.7% | [9] 15.9%
active: [7] -10.2%

CN1CCN(CCOc2ccc(-c3cnc4c(-c5ccc(C(F)(F)F)cc5)cnn4c3)cc2)CC1
active: [8] -13.7% | [9] -51.3%
inactive: [1] 63.3% | [2] 60.1% | [10] 38.1% | [4] 67.4% | [5] 58.8% | [6] 31% | [7] 69.5%

CCc1cccc(Sc2cc(C(=O)N3Cc4ccc(OCCN(C)C)cc4C3)ccc2O)c1
inactive: [1] 88.2% | [2] 39.2% | [10] 56.5% | [4] 63.2% | [5] 58.2% | [6] 83.5% | [7] 42.2% | [8] 29.2% | [9] 25%

CCNC(=O)Oc1ccc(/C(=C(/C)Cc2ccc(OC)cc2)c2ccc(OCCN3CCCC3)cc2)cc1
inactive: [1] 110% | [2] 76.2% | [10] 57.8% | [4] 88.1% | [5] 92.4% | [6] 82.3% | [7] 91.9% | [8] 45.8% | [9] 31.6%

COc1ccc(Cc2cnc(NC(=O)c3sc4ccccc4c3Cl)s2)cc1
inactive: [1] 43.9% | [2] 40.8% | [10] 48.4% | [4] 63.1% | [5] 41.3% | [6] 41.9% | [7] 21.3% | [8] 21% | [9] 14.8%

Nc1n[nH]c2ccc([C@@H]3Nc4cc5[nH]ncc5cc4[C@H]4C5CCC(C5)[C@@H]34)cc12 (some centres undefined)
inactive: [1] 65.2% | [2] 35.2% | [3] 36.4% | [4] 62.4% | [5] 32.1% | [8] 11.2% | [9] 22.5%
active: [7] -15.7%

CC[C@H](C)[C@H](NC(=O)[C@H](CCCNC(=N)N)NC(=O)[C@H](Cc1c[nH]c2ccccc12)NC(=O)[C@@H](NC(=O)[C@H](CCCCN)NC(=O)[C@H](CCCCN)NC(=O)[C@@H](NC(=O)[C@@H](NC(=O)[C@@H](NC(=O)[C@H](CCCCN)NC(=O)[C@H](Cc1ccccc1)NC(=O)[C@H](CCCCN)NC(=O)[C@H](CCCCN)NC(=O)[C@H](Cc1ccccc1)NC(=O)[C@@H](NC(=O)[C@@H](N)CCCCN)[C@@H](C)CC)[C@@H](C)O)[C@@H](C)CC)[C@@H](C)CC)C(C)C)C(=O)N[C@@H](Cc1ccccc1)C(=O)NCC(=O)N[C@@H](CCCNC(=N)N)C(=O)N[C@@H](Cc1ccccc1)C(N)=O
active: [1] -37.5% | [2] -71% | [10] -68.2% | [4] -69.4% | [5] -54.7% | [6] -52.2% | [7] -40.9%
inactive: [8] 17.6% | [9] 29%

Cc1ccc(/C=C2\CN(C(=O)C(Cl)Cl)C/C(=C\c3ccc(C)cc3)C2=O)cc1
active: [1] -5.43% | [2] -48.7% | [10] -100% | [4] -63.1% | [5] -97.8% | [6] -49.6% | [7] -89.3% | [8] 9.16% | [9] 0.0942%

O=C1Nc2ccccc2C2c3cccn3-c3ccccc3N12 (centres undefined)
inactive: [1] 52% | [2] 81.8% | [10] 70.4% | [4] 73.1% | [5] 94.8% | [7] 73.9% | [8] 80.9% | [9] 77.5%

CC(C)CCC[C@@H](C)C1CCC2C3CCC4=C/C(=N/OCCN(C)C)CC[C@]4(C)C3CC[C@@]21C (some centres undefined)
inactive: [1] 83.7% | [2] 94.7% | [4] 70.4% | [5] 88.9% | [6] 79.9% | [7] 80.8% | [8] 26.6% | [9] 49.2%

O=C(N=Nc1c(O)[nH]c2ccccc12)Nc1ccc(Cl)cc1
inactive: [1] 99.7% | [2] 86.5% | [10] 69.2% | [4] 101% | [5] 80.5% | [6] 89.2% | [7] 77.6% | [9] 87.3%
active: [8] -8.91%

N#Cc1c(-c2ccccc2)nc2c(c(-c3ccccc3)nn2-c2ccccc2)c1-c1ccc(N2CCOCC2)cc1
inactive: [1] 102% | [2] 103% | [3] 93.4% | [4] 101% | [5] 103% | [7] 95.1% | [8] 64.6% | [9] 62.7%

CS(=O)(=O)Nc1cc(-c2ccc3ncnc(Nc4ccc5c(cnn5Cc5cccnc5)c4)c3c2)cnc1Cl
inactive: [1] 14% | [2] 68.2% | [10] 47.9% | [4] 49% | [5] 75.8% | [7] 19.2% | [8] 32.9% | [9] 24.7%

CN1CCN(CCCOc2ccc3ncnc(Nc4ccc(Oc5cccc(F)c5)c(Cl)c4)c3c2)CC1
active: [1] -8.81% | [5] -11.3% | [6] 5.24% | [8] -6.61% | [9] -3.25%
inactive: [2] 29.6% | [10] 34.2% | [4] 37% | [7] 33.2%

CCOC(=O)c1ccc2c(c1)c1c(C)c3ccncc3c(C)c1n2C
active: [1] -38.2% | [10] -13.4% | [4] 2.52% | [5] -22.5% | [6] -10.4% | [7] -45.6% | [9] 8.03%
inactive: [2] 10.3% | [8] 12.6%

CSCCC(NC(=O)c1ccccc1)C(=O)N/N=C1\S/C(=C/c2ccc(Cl)cc2)C(=O)N1C (centres undefined)
active: [8] 4.24%
inactive: [1] 97.4% | [2] 92.7% | [4] 105% | [5] 76.5% | [7] 103% | [9] 66.8%

S=c1[nH]c2cc(Cl)ccc2o1
inactive: [1] 98.6% | [2] 99.3% | [10] 87.9% | [4] 94.6% | [5] 98.7% | [6] 97.8% | [7] 91.8% | [9] 63.1%
active: [8] -43.2%

CC(=O)Nc1c(Cl)cc(Cl)c2c1Cc1cc([N+](=O)[O-])ccc1-2
inactive: [1] 105% | [2] 59.4% | [10] 91.1% | [4] 99.4% | [5] 82.3% | [6] 84.5% | [7] 102% | [8] 89.7% | [9] 87%

N#Cc1c(NC(=O)c2cccs2)[n+]([O-])c2ccc(Cl)cc2[n+]1[O-]
inactive: [1] 59.3% | [2] 98.7% | [10] 98.6% | [4] 118% | [5] 99.5% | [6] 73% | [7] 41.4% | [8] 95.9% | [9] 97.3%

Reference: PubChem BioAssay (NCI)
